Values without a mark were called inactive. For some of these results: Potency and affinity values are given separately. The source made the active and inactive calls. Unless noted, the rule behind the calls is not given here.

Test [1] can be described thus: antimalarial activity against Dd2 strain (AID 2302;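 active = growth inhibition above 50% at the single 2 µM test dose, taken to imply half-maximal potency below 2 µM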;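 note: 0% = DMSO untreated growth and 100% = chloroquine plus artemisinin killed control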). Conditions: P. falciparum Dd2 in RBCs, LDH growth readout, 72 h; at 2 µM; active compounds read high.
The nature of test [2]: human hepatoma cell viability loss – ATP luminescence, cytotoxicity control for P. falciparum antimalarial project, primary screen (AID 2303;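 active = inhibition above 50%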;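 note: 0% = DMSO wells and 100% = digitonin-killed cells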). Conditions: HepG2 viability, 24-48 h, at 10 µM, active compounds read high.
In test [3] the target is L-lactate dehydrogenase (Plasmodium falciparum (isolate CDC / Honduras)) (UniProt Q27743). Nature of the test: PfLDH activity inhibition – cell lysate, 3D7 strain, counter-screen for P. falciparum growth inhibition project (AID 2304).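 Note: 0% = vehicle and 100% = reference inhibitor.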 Conditions: P. falciparum 3D7 crude extract, LDH APAD/NBT absorbance; at 2 µM; active compounds read high. (Counterscreens check selectivity or assay interference.)
L-lactate dehydrogenase (Plasmodium falciparum (isolate CDC / Honduras)), sequence (Q27743 whole entry, looked up): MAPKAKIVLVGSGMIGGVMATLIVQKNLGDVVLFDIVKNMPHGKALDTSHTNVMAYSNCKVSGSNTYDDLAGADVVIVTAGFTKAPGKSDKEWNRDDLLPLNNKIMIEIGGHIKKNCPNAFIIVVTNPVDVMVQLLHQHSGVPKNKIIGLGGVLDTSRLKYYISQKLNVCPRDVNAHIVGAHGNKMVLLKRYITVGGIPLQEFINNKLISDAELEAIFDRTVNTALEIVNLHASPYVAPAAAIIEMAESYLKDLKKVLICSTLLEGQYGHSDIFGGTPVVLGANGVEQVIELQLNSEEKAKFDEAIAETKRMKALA

Test [4] can be described thus: inhibition of 3D7 malaria parasite growth – strain 3D7 (AID 2306).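 Note: 0% = DMSO wells and 100% = chloroquine plus artemisinin control wells.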 Particulars: P. falciparum 3D7 erythrocytic growth, LDH absorbance, 72 h; at 2 µM; active compounds read high.
Test [5] concerns the target Calcium-dependent protein kinase 1 (Plasmodium falciparum (isolate 3D7)) (UniProt P62344). Nature of the test: PfCDPK1 kinase inhibitors, biochemical, TCAMS library (AID 1159585; cut-off not given, nearly all actives have IC50 up to about 0.98 µM;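 note: inhibitors leave more ATP so luminescence rises with inhibition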). Particulars: recombinant PfCDPK1, Kinase-Glo ATP depletion luminescence. Background: Kinase-Glo measures the ATP left after a reaction by luminescence.
The target in test [6] is Plasmodium falciparum protein kinase 6 (PK6, PF3D7_1337100) (UniProt Q8IDW1). The test can be described thus: PfPK6 kinase inhibitors, biochemical, TCAMS library (AID 1159586). Particulars: recombinant PfPK6, Kinase-Glo ATP depletion luminescence.
Plasmodium falciparum protein kinase 6 (PK6, PF3D7_1337100), sequence (Q8IDW1 1-305): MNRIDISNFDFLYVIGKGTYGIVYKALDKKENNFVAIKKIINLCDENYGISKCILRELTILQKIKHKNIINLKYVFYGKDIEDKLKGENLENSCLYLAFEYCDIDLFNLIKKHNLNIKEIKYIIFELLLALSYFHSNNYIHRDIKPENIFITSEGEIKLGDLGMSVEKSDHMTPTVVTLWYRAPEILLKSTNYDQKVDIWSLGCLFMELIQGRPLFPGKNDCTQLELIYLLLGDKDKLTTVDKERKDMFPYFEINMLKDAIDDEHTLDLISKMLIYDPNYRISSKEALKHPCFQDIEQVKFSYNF
The target of test [7] is Protein kinase 7 (PK7), Plasmodium falciparum 3D7 (PF3D7_0213400) (UniProt Q7YTF7). Nature of the test: inhibition of Plasmodium PK7 catalytic activity – biochemical, TCAMS antimalarial set, Kinase-Glo luminescence (AID 1159587). Conditions: recombinant PfPK7, Kinase-Glo ATP depletion luminescence.
Protein kinase 7 (PK7), Plasmodium falciparum 3D7 (PF3D7_0213400), sequence (Q7YTF7 1-343): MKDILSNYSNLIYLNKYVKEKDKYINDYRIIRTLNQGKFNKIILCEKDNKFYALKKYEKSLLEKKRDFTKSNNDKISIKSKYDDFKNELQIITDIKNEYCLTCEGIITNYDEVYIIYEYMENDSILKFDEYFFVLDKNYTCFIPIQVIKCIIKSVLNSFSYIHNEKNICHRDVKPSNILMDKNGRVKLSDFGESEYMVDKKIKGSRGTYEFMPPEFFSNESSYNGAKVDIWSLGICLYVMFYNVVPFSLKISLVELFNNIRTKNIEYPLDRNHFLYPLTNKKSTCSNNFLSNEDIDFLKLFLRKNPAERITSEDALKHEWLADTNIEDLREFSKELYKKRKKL
Test [8] has as its target Calcium-dependent protein kinase 4 (Plasmodium falciparum (isolate 3D7)) (UniProt Q8IBS5). The test can be described thus: PfCDPK4 kinase inhibitors, biochemical, TCAMS library (AID 1159588; cut-off not given, nearly all actives have IC50 up to about 0.91 µM). Particulars: recombinant PfCDPK4, Kinase-Glo ATP depletion luminescence.

Calcium-dependent protein kinase 1 (Plasmodium falciparum (isolate 3D7)), sequence (P62344 whole entry, looked up): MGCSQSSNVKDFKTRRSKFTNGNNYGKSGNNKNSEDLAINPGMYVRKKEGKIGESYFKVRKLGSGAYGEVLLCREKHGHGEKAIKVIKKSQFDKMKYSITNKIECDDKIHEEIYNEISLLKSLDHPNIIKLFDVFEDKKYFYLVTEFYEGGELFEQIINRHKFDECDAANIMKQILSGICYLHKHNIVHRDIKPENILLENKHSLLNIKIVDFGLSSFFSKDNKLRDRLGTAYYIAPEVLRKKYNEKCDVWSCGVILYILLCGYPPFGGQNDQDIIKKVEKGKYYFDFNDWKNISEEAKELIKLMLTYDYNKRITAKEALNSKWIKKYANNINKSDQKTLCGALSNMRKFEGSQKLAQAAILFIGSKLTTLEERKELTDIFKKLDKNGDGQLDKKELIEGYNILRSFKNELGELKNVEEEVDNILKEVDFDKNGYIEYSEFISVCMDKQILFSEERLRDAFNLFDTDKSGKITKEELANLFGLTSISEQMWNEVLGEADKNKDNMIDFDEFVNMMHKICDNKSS
Calcium-dependent protein kinase 4 (Plasmodium falciparum (isolate 3D7)), sequence (Q8IBS5 whole entry, looked up): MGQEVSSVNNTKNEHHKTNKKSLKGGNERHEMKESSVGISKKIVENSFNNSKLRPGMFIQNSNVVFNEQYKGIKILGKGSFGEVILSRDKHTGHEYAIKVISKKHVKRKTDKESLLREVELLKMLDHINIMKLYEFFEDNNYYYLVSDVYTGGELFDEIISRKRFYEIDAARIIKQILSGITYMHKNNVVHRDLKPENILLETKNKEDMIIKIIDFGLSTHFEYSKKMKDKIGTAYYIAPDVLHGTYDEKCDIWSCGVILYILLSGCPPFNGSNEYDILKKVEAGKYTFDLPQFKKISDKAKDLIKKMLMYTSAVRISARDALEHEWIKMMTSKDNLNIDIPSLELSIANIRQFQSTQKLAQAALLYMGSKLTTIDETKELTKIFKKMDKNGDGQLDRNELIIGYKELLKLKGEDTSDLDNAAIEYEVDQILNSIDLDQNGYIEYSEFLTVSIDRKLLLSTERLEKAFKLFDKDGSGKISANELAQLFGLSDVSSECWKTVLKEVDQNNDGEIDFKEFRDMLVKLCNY

As usually defined, the inhibition is the change of the read-out against control, counted positive when it falls. Take `O=C(Nc1ccc([N+](=O)[O-])cc1Br)c1cc2ccccc2nc1Cl`: the results for the growth inhibition in test [1] and in test [4] were 68% (active) and 97% (active), respectively. Moreover, the values for the inhibition in test [2] and in test [3] were -4% and 2%, respectively. Besides, the result in test [5], in test [6], in test [7] and in test [8] was inactive.
On to `Cc1[nH]c(C)c(-c2ccc(-c3ccccc3Cl)nc2)c(=O)c1Br`, for which the growth inhibition in test [1] is 96% (active); in test [4], 97% (active). Besides, the values for the inhibition in test [2] and in test [3] were -2% and -5%, respectively. In addition, the result in test [5], in test [6], in test [7] and in test [8] was inactive.
As to `COc1ccc2nccc([C@@H](O)CN3CCC(NCc4cc5ccccc5s4)CC3)c2c1`, the figures for the growth inhibition in test [1] and in test [4] were 53% (active) and 97% (active), respectively. For the same compound, the inhibition in test [2] is 8%; in test [3], 3%. Also, the result in test [5], in test [6], in test [7] and in test [8] was inactive.
As to `COc1ccccc1CNC(=O)c1cc(C2CC2)nc2c1cnn2C(C)C`, the growth inhibition was 92% (active) in test [1] and 94% (active) in test [4]. The inhibition was 47% in test [2] and 5% in test [3]. Also, the outcome in test [5], in test [6], in test [7] and in test [8] was inactive.
For `c1ccc(N2CCN(c3cc(-c4cccnc4)nc(-c4ccncc4)n3)CC2)nc1`, the growth inhibition in test [1] was 22%; in test [4], 99% (active). Moreover, the inhibition in test [2] was 22%; in test [3], -2%. In addition, the result in test [5], in test [6], in test [7] and in test [8] was inactive.
As for `Cc1[nH]cnc1Cc1ccc2c(c1O)c1ccccc1n2C`, the growth inhibition in test [1] is 16%; in test [4], 90% (active). In addition, the inhibition is 9% in test [2] and -2% in test [3]. Moreover, the outcome in test [5], in test [6], in test [7] and in test [8] was inactive.
Take `COc1ccc2nccc([C@@H](O)CN3CCC(NCc4cc5c(Cl)cccc5[nH]4)CC3)c2c1`: the figures for the growth inhibition in test [1] and in test [4] were 74% (active) and 101% (active), respectively. The inhibition is 40% in test [2] and 1% in test [3]. The result in test [5], in test [6], in test [7] and in test [8] was inactive.
Consider `O=C(NCCCN1CCC(NC(=O)c2ccc(-c3cccnc3)cc2)CC1)c1ccc(Cl)c(Cl)c1`, for which the growth inhibition in test [1] is 23%; in test [4], 94% (active). Moreover, the inhibition in test [2] was 17%; in test [3], -5%. Also, the outcome in test [5], in test [6], in test [7] and in test [8] was inactive.
Regarding `O=C(Nc1ccc2c(c1)CN(Cc1ccc(N3CCCC3)o1)CCC2)c1ccoc1`, the growth inhibition in test [1] was 76% (active); in test [4], 89% (active). Further, the inhibition was 4% in test [2] and -3% in test [3]. The outcome in test [5], in test [6], in test [7] and in test [8] was inactive.
Consider `Nc1c2ccccc2nc2ccc(-c3ccccc3)cc12`, for which the growth inhibition in test [1] was 99% (active); in test [4], 101% (active). Also, the inhibition is 100% (active) in test [2] and 2% in test [3]. The outcome in test [5], in test [6], in test [7] and in test [8] was inactive.
Consider `CCOc1ccc(-n2nc3c(Cl)nnc(-c4ccccc4)c3c2-c2ccccc2)cc1`, for which the results for the growth inhibition in test [1] and in test [4] were 99% (active) and 96% (active), respectively. The inhibition in test [2] was 0%; in test [3], 9%. Besides, the outcome in test [5], in test [6], in test [7] and in test [8] was inactive.
In the case of `CCc1ccc(C2CCN(CCCCNC(=O)c3ccc(NC(=O)c4ccc(Cl)cc4)cc3)CC2)c(OC)c1`, the growth inhibition in test [1] was 80% (active); in test [4], 101% (active). Further, the inhibition in test [2] was 26%; in test [3] it was -6%. The outcome in test [5], in test [6], in test [7] and in test [8] was inactive.
As to `CCCCCn1c(Sc2ccc(C#N)c([N+](=O)[O-])c2)nnc1-c1ccccc1`, the growth inhibition is 15% in test [1] and 93% (active) in test [4]. Further, the inhibition was 22% in test [2] and -2% in test [3]. The result in test [5], in test [6], in test [7] and in test [8] was inactive.
As to `c1ccc(CN2CCN(CCNc3c4ccccc4nc4ccccc34)CC2)cc1`, the growth inhibition in test [1] is 97% (active); in test [4], 100% (active). The inhibition in test [2] is 44%; in test [3], 9%. Further, the result in test [5], in test [6], in test [7] and in test [8] was inactive.
As to `O=C(Nc1cccc(CN2CCCN(Cc3ccc(O)cc3)CC2)c1)c1ccc(Br)cc1`, the growth inhibition is 54% (active) in test [1] and 94% (active) in test [4]. Besides, the values for the inhibition in test [2] and in test [3] were 19% and -2%, respectively. For the same compound, the outcome in test [5], in test [6], in test [7] and in test [8] was inactive.
Take `COc1ccc(C2C(C(=O)Nc3cc(Cl)c(OC)cc3OC)c3ccccc3C(=O)N2C)cc1` (stereo not given): the growth inhibition in test [1] was 98% (active); in test [4], 101% (active). Further, the inhibition in test [2] was 14%; in test [3], 4%. Also, the result in test [5], in test [6], in test [7] and in test [8] was inactive.
For `O=C(NCCCc1ccccc1)c1ccc(O)c(-c2cc(Cl)cc(Cl)c2)c1`, the growth inhibition in test [1] was 98% (active); in test [4] it was 99% (active). Also, the inhibition in test [2] is -1%; in test [3], -3%. Moreover, the outcome in test [5], in test [6], in test [7] and in test [8] was inactive.
With `COc1ccccc1NC(=O)Nc1cccc(-c2cccc(-c3nc4c(C)cccc4[nH]3)c2)c1`, the growth inhibition is 90% (active) in test [1] and 101% (active) in test [4]. Also, the inhibition in test [2] was 11%; in test [3], -1%. Besides, the result in test [5], in test [6], in test [7] and in test [8] was inactive.
Take `COc1ccc2nccc(N3CCC(CCNCc4ccc5c(n4)NC(=O)CS5)CC3)c2c1`: the growth inhibition is 86% (active) in test [1] and 101% (active) in test [4]. Also, the inhibition in test [2] is 55% (active); in test [3], -1%. Further, the result in test [5], in test [6], in test [7] and in test [8] was inactive.
Consider `O=C(c1ccccc1N=Nc1c(-c2ccccc2)[nH]n(-c2ccccc2)c1=O)N1CCOCC1`, for which the values for the growth inhibition in test [1] and in test [4] were 2% and 97% (active), respectively. Moreover, the values for the inhibition in test [2] and in test [3] were 0% and -1%, respectively. In addition, the outcome in test [5], in test [6], in test [7] and in test [8] was inactive.

The record behind these values is PubChem BioAssay.
